Reference: PubChem BioAssay (Tox21)
Inconclusive results are not listed. The source made the active and inactive calls. Unless noted, calls follow the shape of the full dose curve.

Legend:
[1] = Nuclear factor erythroid 2-related factor 2/antioxidant responsive element (Nrf2/ARE) small molecule agonists: qHTS cell viability counter screen in human keratinocytes (AID 1919968; active = well fitted curve in the direction sought with a large enough effect in the repeat runs; an effect the other way counts as inactive or inconclusive; also: nearly all actives have a fitted effect of over 55% in size)
Procedure, shortened: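 Stably transfected HaCaT (KeratinoSens), 1,500/well. Test agents in DMSO were applied for 23 h, 37 C/5% CO2. CellTiter-Fluor was incubated 1 h before the fluorescence read.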

[2] = Nuclear factor erythroid 2-related factor 2/antioxidant responsive element (Nrf2/ARE) small molecule agonists: luciferase reporter gene qHTS assay in human keratinocytes (AID 1919969); also: nearly all actives have a fitted effect of over 35% in size
[3] = molecular target: Gonadotropin-releasing hormone receptor (Homo sapiens) (UniProt P30968); test: Human gonadotropin-releasing hormone receptor (GnRHR) small molecule agonists, calcium flux assay in GnRHR-HEK293 cells (AID 1920063); also: nearly all actives have a fitted effect of over 35% in size
Gonadotropin-releasing hormone receptor (Homo sapiens), sequence (P30968 whole entry, looked up): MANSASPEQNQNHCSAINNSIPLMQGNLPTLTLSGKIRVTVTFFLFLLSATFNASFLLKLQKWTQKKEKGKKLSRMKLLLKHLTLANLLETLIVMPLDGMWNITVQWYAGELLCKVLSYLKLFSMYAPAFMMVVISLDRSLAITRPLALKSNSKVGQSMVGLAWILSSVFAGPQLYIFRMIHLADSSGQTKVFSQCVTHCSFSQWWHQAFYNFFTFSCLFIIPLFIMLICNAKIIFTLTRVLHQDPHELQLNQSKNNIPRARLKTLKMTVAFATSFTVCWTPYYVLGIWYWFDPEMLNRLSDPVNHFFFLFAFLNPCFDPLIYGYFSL
Procedure, shortened: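 Stable human GnRHR HEK293 line. 18 h plating, then calcium dye for 1 h at 37 C. Agonist-mode compound addition from DMSO stocks; fluorescence monitored 3 min.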

[4] = molecular target: KiSS-1 receptor (Homo sapiens) (UniProt Q969F8); test: Human kisspeptin (KISS1R) small molecule agonists, calcium flux assay in KISS1R-HEK293 cells (AID 1920064; active = well fitted curve in the direction sought with a large enough effect in the repeat runs; an effect the other way counts as inactive or inconclusive)
KiSS-1 receptor (Homo sapiens), sequence (Q969F8 whole entry, looked up): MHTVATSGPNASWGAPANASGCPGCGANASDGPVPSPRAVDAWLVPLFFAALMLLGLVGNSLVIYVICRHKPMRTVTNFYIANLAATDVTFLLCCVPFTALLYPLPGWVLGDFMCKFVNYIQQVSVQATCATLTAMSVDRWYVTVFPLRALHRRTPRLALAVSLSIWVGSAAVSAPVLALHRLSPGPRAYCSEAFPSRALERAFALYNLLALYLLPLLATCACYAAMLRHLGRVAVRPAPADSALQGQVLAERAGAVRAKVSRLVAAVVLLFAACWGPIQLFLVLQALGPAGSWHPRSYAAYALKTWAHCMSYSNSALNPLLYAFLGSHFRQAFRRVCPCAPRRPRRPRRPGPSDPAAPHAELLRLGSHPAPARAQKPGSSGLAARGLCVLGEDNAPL
Procedure, shortened: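 After overnight (18 h) culture at 37 C/5% CO2, human KISS1R-HEK293 cells received calcium dye for 1 h, then test compound; emission at 540 nm (excitation 480 nm) was tracked for 3 min.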

[5] = G protein-coupled receptor (GPCR) small molecule agonists, calcium flux assay: HEK293 wild type cell line counter screen (AID 1920065)
Procedure, shortened: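 Following 18 h incubation at 37 C/5% CO2, plates got calcium dye for 1 h; compounds, ATP or DMSO were then pinned in and fluorescence followed kinetically (480/540 nm).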

[6] = p53 small molecule agonists, cell-based qHTS assay with human liver microsomes (AID 1963577);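 also: p53 response element beta-lactamase reporter cells with liver microsomes plus NADPH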
Procedure, shortened: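 HLM-supplemented p53RE-bla reporter assay: 16 h compound exposure at 37 C, microsomes and NADPH each 0.5 mg/mL final, read by fluorescence intensity.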

[7] = p53 small molecule agonists, cell-based qHTS assay with rat liver microsomes (AID 1963578)
Procedure, shortened: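 Quantitative HTS of the Tox21 10K library: p53RE-bla cells, rat liver microsomes plus NADPH at 0.5 mg/mL final each, 16 h at 37 C, beta-lactamase fluorescence detection.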

[8] = p53 small molecule agonists, cell-based qHTS assay with human liver microsomes: qHTS cell viability counter screen (AID 1963579); also: nearly all actives have a fitted effect of over 45% in size
Procedure, shortened: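 Viability of p53RE-bla cells is measured as CellTiter-Glo luminescence following a 16 h, 37 C incubation with compound, liver microsomes from human donors and NADPH.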

[9] = p53 small molecule agonists, cell-based qHTS assay with rat liver microsomes: qHTS cell viability counter screen (AID 1963580); also: nearly all actives have a fitted effect of over 45% in size
Procedure, shortened: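 Luminescent ATP readout (CellTiter-Glo, 30 min at room temperature) reports viability of p53RE-bla HCT-116 cells after 16 h at 37 C with test compounds under metabolic activation by rat liver microsomes and NADPH at 0.5 mg/mL final each.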

[10] = p53 small molecule agonists, cell-based qHTS assay (AID 1963582; active = well fitted activation curve with a large enough effect in the signal ratio in the repeat runs, not every such curve was filed as active; the % refers to the signal ratio)
Procedure, shortened: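 Measured: fluorescence from cleaved LiveBLAzer substrate. System: p53RE-bla cells, 16 h compound treatment at 37 C, 2 h substrate step at room temperature.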

[11] = molecular target: 5-hydroxytryptamine receptor 2A (Homo sapiens) (UniProt P28223); test: 5-hydroxytryptamine receptor 2A (HTR2A) small molecule antagonists, cell-based qHTS assay (AID 1963586); also: nearly all actives have a fitted effect of over 45% in size
5-hydroxytryptamine receptor 2A (Homo sapiens), sequence (P28223 whole entry, looked up): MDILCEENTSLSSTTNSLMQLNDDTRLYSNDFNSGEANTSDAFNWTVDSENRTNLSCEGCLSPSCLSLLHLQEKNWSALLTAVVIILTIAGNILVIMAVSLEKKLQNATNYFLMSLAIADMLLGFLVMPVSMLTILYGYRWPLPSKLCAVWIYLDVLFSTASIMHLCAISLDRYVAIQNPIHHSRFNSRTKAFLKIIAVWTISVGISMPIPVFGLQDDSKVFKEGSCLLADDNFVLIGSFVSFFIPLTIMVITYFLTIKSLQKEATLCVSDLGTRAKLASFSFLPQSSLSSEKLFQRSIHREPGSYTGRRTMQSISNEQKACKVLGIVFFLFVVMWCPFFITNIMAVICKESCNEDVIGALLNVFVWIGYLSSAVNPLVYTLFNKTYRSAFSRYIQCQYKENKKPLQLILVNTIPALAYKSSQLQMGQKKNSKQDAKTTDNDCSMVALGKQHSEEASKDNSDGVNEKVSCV
Procedure, shortened: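 CHO cells stably expressing human HTR2A were plated for 18 h at 37 C, then loaded with calcium dye for 1 h. Compounds were preincubated 5 min at room temperature before DOI (4 nM solution) was added. Kinetic fluorescence was read for 3 min.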

[12] = molecular target: 5-hydroxytryptamine receptor 2A (Homo sapiens) (UniProt P28223); test: 5-hydroxytryptamine receptor 2A (HTR2A) small molecule agonists, cell-based qHTS assay (AID 1963587); also: nearly all actives have a fitted effect of over 30% in size
Procedure, shortened: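 HTR2A-CHO cells, plated 18 h at 37 C/5% CO2, dye-loaded 1 h at 37 C; compounds in DMSO added by pin tool (agonist mode). Intracellular calcium flux read as kinetic fluorescence on FDSS over 2 min at 1 s intervals.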

[13] = molecular target: Muscarinic acetylcholine receptor M1 (Homo sapiens) (UniProt P11229); test: Cholinergic receptor muscarinic 1 (CHRM1) small molecule antagonists, cell-based qHTS assay (AID 1963588); also: nearly all actives have a fitted effect of over 40% in size
Muscarinic acetylcholine receptor M1 (Homo sapiens), sequence (P11229 whole entry, looked up): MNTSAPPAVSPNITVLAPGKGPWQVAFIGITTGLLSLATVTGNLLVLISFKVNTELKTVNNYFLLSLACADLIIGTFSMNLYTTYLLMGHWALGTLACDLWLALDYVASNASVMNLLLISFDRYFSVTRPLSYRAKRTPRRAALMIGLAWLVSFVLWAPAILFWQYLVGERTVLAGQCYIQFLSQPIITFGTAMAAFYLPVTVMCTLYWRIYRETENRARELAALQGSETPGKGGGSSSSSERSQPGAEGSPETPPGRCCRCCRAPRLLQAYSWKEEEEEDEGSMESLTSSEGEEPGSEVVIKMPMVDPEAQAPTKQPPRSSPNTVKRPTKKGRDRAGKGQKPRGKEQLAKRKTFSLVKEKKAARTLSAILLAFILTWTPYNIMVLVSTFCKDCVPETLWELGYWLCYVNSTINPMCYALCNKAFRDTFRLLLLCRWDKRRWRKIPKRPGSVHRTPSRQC
Procedure, shortened: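 Compounds were tested at 15 concentrations in three independent runs. Dye-loaded CHRM1-CHO cells were exposed 5 min at room temperature before stimulation by acetylcholine added at 50nM. Intracellular calcium was read kinetically on FDSS for 3 min.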

[14] = molecular target: Muscarinic acetylcholine receptor M1 (Homo sapiens) (UniProt P11229); test: Cholinergic receptor muscarinic 1 (CHRM1) small molecule agonists, cell-based qHTS assay (AID 1963589); also: nearly all actives have a fitted effect of over 35% in size
Procedure, shortened: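 Kinetic fluorescence (1 s intervals) of calcium-sensitive dye in human M1 CHO cells after compound addition; cells pre-incubated 18 h at 37 C/5% CO2 and dye-loaded 1 h.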

[15] = cAMP Responsive Elements (CRE) small molecule agonists, cell-based qHTS assay (AID 1963590)
Procedure, shortened: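 Test agents in DMSO were incubated 3 h at 37 C/5% CO2 with CRE-bla HEK 293T cells seeded 18 h earlier; LiveBLAzer B/G FRET substrate was added and read after 2 h at room temperature.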

[16] = cAMP Responsive Elements (CRE) small molecule antagonists, cell-based qHTS assay (AID 1963591; active = well fitted inhibition curve with a large enough effect in the signal ratio in the repeat runs, not every such curve was filed as active; the % refers to the signal ratio)
Procedure, shortened: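 Reporter line CRE-bla HEK 293T in dialyzed-FBS DMEM; cells preincubated 18 h, treated 3 h with compound plus NKH477 (0.25 uM final); LiveBLAzer FRET, 2 h RT.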

[17] = molecular target: Beta-2 adrenergic receptor (Homo sapiens) (UniProt P07550); test: Adrenergic beta2 receptor (ADRB2) small molecule antagonists, cell-based qHTS assay (AID 1963592); also: series mostly up to about 92 µM; nearly all actives have a fitted effect of over 50% in size
Beta-2 adrenergic receptor (Homo sapiens), sequence (P07550 whole entry, looked up): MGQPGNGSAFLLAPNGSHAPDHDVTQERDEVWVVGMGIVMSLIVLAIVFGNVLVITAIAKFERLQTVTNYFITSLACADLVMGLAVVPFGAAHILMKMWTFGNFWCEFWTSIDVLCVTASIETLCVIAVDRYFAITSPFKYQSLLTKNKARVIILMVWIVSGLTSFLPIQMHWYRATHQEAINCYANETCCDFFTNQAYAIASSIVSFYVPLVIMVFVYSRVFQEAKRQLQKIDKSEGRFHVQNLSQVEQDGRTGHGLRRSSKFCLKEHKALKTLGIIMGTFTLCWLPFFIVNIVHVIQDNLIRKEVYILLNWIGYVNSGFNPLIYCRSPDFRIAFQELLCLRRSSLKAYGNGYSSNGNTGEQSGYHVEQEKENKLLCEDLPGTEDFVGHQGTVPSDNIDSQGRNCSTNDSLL
Procedure, shortened: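 Assay format: CHO-ADRB2 cells, 18-20hr seeding at 37C/5% CO2, then compound plus 1nM isoproterenol agonist mix for 0.5hr RT. Homogeneous time-resolved fluorescence cAMP detection after 1hr, expressed as 665/615 nm ratio.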

[18] = molecular target: D(2) dopamine receptor (Homo sapiens) (UniProt P14416); test: Dopamine D2 receptor (DRD2) small molecule agonists, cell-based qHTS assay (AID 1963594); also: nearly all actives have a fitted effect of over 35% in size
D(2) dopamine receptor (Homo sapiens), sequence (P14416 whole entry, looked up): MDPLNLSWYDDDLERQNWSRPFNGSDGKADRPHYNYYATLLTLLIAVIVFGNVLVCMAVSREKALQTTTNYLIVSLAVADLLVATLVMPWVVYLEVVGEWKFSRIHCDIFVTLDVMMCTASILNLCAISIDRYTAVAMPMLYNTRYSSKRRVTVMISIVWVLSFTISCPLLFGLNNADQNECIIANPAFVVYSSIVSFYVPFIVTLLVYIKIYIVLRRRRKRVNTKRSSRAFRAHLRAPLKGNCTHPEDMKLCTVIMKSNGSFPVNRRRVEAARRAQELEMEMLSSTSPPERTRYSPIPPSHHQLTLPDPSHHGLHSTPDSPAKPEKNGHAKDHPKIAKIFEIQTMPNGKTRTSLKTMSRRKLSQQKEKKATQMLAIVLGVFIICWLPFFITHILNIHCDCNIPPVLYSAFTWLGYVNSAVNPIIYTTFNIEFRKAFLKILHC
Procedure, shortened: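 HEK293 cells stably expressing DRD2 were cultured 24 h at 37 C, then given Ro20-1724 (0.1 mM final) and compounds for 10 min at room temperature. NKH477 (200nM) was then added for 30 min. cAMP was read by HTRF.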

[19] = molecular target: D(2) dopamine receptor (Homo sapiens) (UniProt P14416); test: Dopamine D2 receptor (DRD2) small molecule antagonists, cell-based qHTS assay (AID 1963595; active = well fitted inhibition curve with a large enough effect in the signal ratio in the repeat runs, with a control signal flat; the % refers to the signal ratio)
Procedure, shortened: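 DRD2-HEK293; 0.1 mM Ro20-1724; cpd 10 min RT; NKH477 200 nM + quinpirole 12 nM, 30 min RT; HTRF cAMP (cAMP-d2/anti-cAMP cryptate), 665/620 nm ratio after 1 h.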

[20] = molecular target: Beta-2 adrenergic receptor (Homo sapiens) (UniProt P07550); test: Adrenergic beta2 receptor (ADRB2) small molecule agonists, cell-based qHTS assay (AID 1963593);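 also: CHO cells stably overexpressing human ADRB2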
Procedure, shortened: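 CHO cells stably over-expressing ADRB2 were plated overnight at 37C, then dosed with compounds plus a stimulation mix containing 100uM IBMX and 25uM Ro-20-1724 for 0.5hr at room temperature. cAMP was measured by HTRF competition, 1hr.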
% is scaled to controls: 0 for no effect and ±100 for the full control effect.

CCCCCc1ccc(Cl)cc1
inactive: Potency [1] | Potency [2] | Potency [3] | outcome [4] | outcome [5] | Potency [6] | Potency [7] | Potency [8] | Potency [9] | Potency [10] | Potency [11] | Potency [12] | Potency [13] | Potency [14] | Potency [15] | Potency [16] | Potency [17] | Potency [18] | Potency [19]

COc1cc(C(C)C)ccc1C
inactive: activity change, negative = cytotoxicity [1] 2.71% [at 19 µM] | activity, positive = activation [2] 17.4% [at 19 µM] | activity change [3] 0.369% [at 11.8 µM, hits give high values] | activation [4] 3.09% [at 15.8 µM] | activation [5] -0.338% [at 11.8 µM] | activation [6] -9.12% [at 13.5 µM] | activation [7] 0.156% [at 13.6 µM] | activity change, negative = cytotoxicity [8] -0.449% [at 13.5 µM] | activity change, negative = cytotoxicity [9] 0.485% [at 13.5 µM] | activation [10] -3.2% [at 13.5 µM] | activity, negative = inhibition [11] -13.4% [at 12.7 µM] | activation [12] 0.168% [at 15.9 µM] | activity, negative = inhibition [13] 8.74% [at 12.6 µM] | activation [14] -0.0401% [at 15.8 µM] | activation [15] -1.07% [at 19 µM] | activity change, negative = inhibition [16] -0.604% [at 18.9 µM] | activity change, negative = inhibition [17] -2.77% [at 19 µM] | activation [18] -1.89% [at 19 µM] | activity change, negative = inhibition [19] 15.4% [at 18.9 µM]

CCOC(=O)NNc1ccc(N(CC)CC(C)O)nn1 (stereo not given)
inactive: Potency [1] | Potency [2] | Potency [3] | outcome [4] | outcome [5] | Potency [6] | Potency [7] | Potency [8] | Potency [9] | Potency [10] | Potency [11] | Potency [12] | Potency [13] | Potency [14] | Potency [15] | Potency [16] | Potency [17] | Potency [20] | Potency [18] | Potency [19]

CCC(=O)C(=O)CC
inactive: Potency [1] | Potency [2] | Potency [3] | outcome [4] | outcome [5] | Potency [6] | Potency [7] | Potency [8] | Potency [9] | Potency [10] | Potency [11] | Potency [12] | Potency [13] | Potency [14] | Potency [15] | Potency [16] | Potency [17] | Potency [20]

C=Cc1ccccc1C=C
inactive: Potency [1] | Potency [2] | Potency [3] | outcome [4] | outcome [5] | Potency [6] | Potency [7] | Potency [8] | Potency [9] | Potency [10] | Potency [11] | Potency [12] | Potency [13] | Potency [14] | Potency [15] | Potency [16] | Potency [18]

C=CCOc1c(Br)cc(C(C)(C)c2cc(Br)c(OCC=C)c(Br)c2)cc1Br
inactive: Potency [1] | Potency [2] | Potency [3] | outcome [4] | outcome [5] | Potency [6] | Potency [7] | Potency [8] | Potency [9] | Potency [10] | Potency [11] | Potency [12] | Potency [13] | Potency [14] | Potency [15] | Potency [16] | Potency [17] | Potency [19]

CCCCCCCCCOC(C)=O
inactive: Potency [1] | Potency [2] | Potency [3] | outcome [4] | outcome [5] | Potency [6] | Potency [7] | Potency [8] | Potency [9] | Potency [10] | Potency [12] | Potency [13] | Potency [14] | Potency [15] | Potency [16] | Potency [17] | Potency [20] | Potency [18] | Potency [19]
